In paper PMC8384837, “Expanding the binding specificity for RNA recognition by a PUF domain” one finds binding signal data, which are given here for 6 sequences.

Common to all, as to test: yeast three-hybrid, YBZ-1, SC-Leu-His + 0.5 mM 3-AT, 4 days
Common to all, as to details: tags: N-Gal4 AD-HA kept; label: inside an RPR1-promoter hybrid RNA with tandem MS2 sites; ssRNA

One assay addresses PUM1 PUF domain R5-KMW (Homo sapiens, UniProt Q14671 828-1176, C1007K;R1008M;Q1011W). The method, boiled down:
(§1)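 Sequencing with Illumina followed PCR amplification of the repeat regions from transformants grown four days on SC-Leu (input) or SC-Leu-His + 0.5 mM 3-AT (selection). The transformants were strain YBZ-1 with a LexA–MS2 coat fusion and a HIS3 reporter, carrying Pumilio-1 PUF domain libraries and matching RNA elements. The interaction score is the log change in variant frequency from input to selection, computed in log2 with a pseudocount of 1 for absent variants.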

Another assay has as its target PUM1 PUF domain R5-KTV (Homo sapiens, UniProt Q14671 828-1176, C1007K;R1008T;Q1011V). The method, boiled down: as §1
The target of a further assay is PUM1 PUF domain R5-ERL (Homo sapiens, UniProt Q14671 828-1176, C1007E;Q1011L). The method, boiled down:
as §1

The next assay concerns the target PUM1 PUF domain R7-RGQ (Homo sapiens, UniProt Q14671 828-1176, S1079R;N1080G;E1083Q). The method, boiled down:
as §1

The next assay addresses T1, PUM1 PUF domain R6-FRI (Homo sapiens, UniProt Q14671 828-1176, N1043F;Y1044R;Q1047I).
T1 sequence: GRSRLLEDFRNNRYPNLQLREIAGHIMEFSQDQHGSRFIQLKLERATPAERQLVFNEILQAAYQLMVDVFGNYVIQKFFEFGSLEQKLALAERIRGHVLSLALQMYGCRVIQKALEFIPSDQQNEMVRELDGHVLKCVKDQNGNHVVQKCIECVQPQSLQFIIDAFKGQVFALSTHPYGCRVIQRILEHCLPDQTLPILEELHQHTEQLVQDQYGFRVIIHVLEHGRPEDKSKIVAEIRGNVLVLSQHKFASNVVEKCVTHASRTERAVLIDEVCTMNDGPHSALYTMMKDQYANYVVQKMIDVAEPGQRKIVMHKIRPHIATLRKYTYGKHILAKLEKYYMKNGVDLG
The method, boiled down:
as §1

For a further assay, the target named is PUM1 PUF domain R4-ALY (Homo sapiens, UniProt Q14671 828-1176, N971A;H972L;Q975Y). The method, boiled down:
as §1

For a further assay, the target named is PUM1 PUF domain R3-RSL (Homo sapiens, UniProt Q14671 828-1176, C935R;R936S;Q939L). The method, boiled down: as §1
In a further assay the target is PUM1 PUF domain R3-QRG (Homo sapiens, UniProt Q14671 828-1176, C935Q;Q939G). The method, boiled down:
as §1

A further assay deals with PUM1 PUF domain R3-RAD (Homo sapiens, UniProt Q14671 828-1176, C935R;R936A;Q939D). The method, boiled down: as §1
A further assay has as its target PUM1 PUF domain R3-WFE (Homo sapiens, UniProt Q14671 828-1176, C935W;R936F;Q939E). The method, boiled down:
as §1

Regarding “GGCUAGAACUAGUGGAUCCCCCGGCGCCCGGCGGCUCGAGCCCGGGUAAGUGUCAAUAGUCUGCAUGCCGCCGGGCGCCAUGCCUGCAGGUCGACUCUAGAAAACAUG”, the values for the binding signal in the assay with PUM1 PUF domain R5-KMW, with PUM1 PUF domain R5-KTV and with PUM1 PUF domain R5-ERL were 3.19 log2 enrichment (interaction score), 2.38 log2 enrichment (interaction score) and 3.87 log2 enrichment (interaction score), respectively.
For the sequence “GGCUAGAACUAGUGGAUCCCCCGGCGCCCGGCGGCUCGAGCCCGGGUAAGUCUAAAUAGUCUGCAUGCCGCCGGGCGCCAUGCCUGCAGGUCGACUCUAGAAAACAUG”, in the assay with PUM1 PUF domain R7-RGQ, the binding signal was 4.22 log2 enrichment (interaction score).
In the case of “GGCUAGAACUAGUGGAUCCCCCGGCGCCCGGCGGCUCGAGCCCGGGUAAGUGUAAAUAGUCUGCAUGCCGCCGGGCGCCAUGCCUGCAGGUCGACUCUAGAAAACAUG”, the binding signal is 1.25 log2 enrichment (interaction score) with PUM1 PUF domain R5-KMW, 3.38 log2 enrichment (interaction score) with PUM1 PUF domain R6-FRI, 3.56 log2 enrichment (interaction score) with PUM1 PUF domain R4-ALY and 5.49 log2 enrichment (interaction score) with PUM1 PUF domain R5-ERL.
With “GGCUAGAACUAGUGGAUCCCCCGGCGCCCGGCGGCUCGAGCCCGGGUAAGUGUAAUUAGUCUGCAUGCCGCCGGGCGCCAUGCCUGCAGGUCGACUCUAGAAAACAUG”, the binding signal with PUM1 PUF domain R3-RSL was 2.55 log2 enrichment (interaction score); with PUM1 PUF domain R3-QRG it was 2.4 log2 enrichment (interaction score); with PUM1 PUF domain R3-RAD, 4.21 log2 enrichment (interaction score).
As for “GGCUAGAACUAGUGGAUCCCCCGGCGCCCGGCGGCUCGAGCCCGGGUAAGUGUAAGUAGUCUGCAUGCCGCCGGGCGCCAUGCCUGCAGGUCGACUCUAGAAAACAUG”, the binding signal with PUM1 PUF domain R3-WFE is 3.04 log2 enrichment (interaction score); with PUM1 PUF domain R3-QRG, 3.07 log2 enrichment (interaction score).
Take “GGCUAGAACUAGUGGAUCCCCCGGCGCCCGGCGGCUCGAGCCCGGGUAAGUGUGAAUAGUCUGCAUGCCGCCGGGCGCCAUGCCUGCAGGUCGACUCUAGAAAACAUG”: in the assay with PUM1 PUF domain R5-ERL, the binding signal was 1.92 log2 enrichment (interaction score).
